Results: PMC10726135, “HNF4α isoforms regulate the circadian balance between carbohydrate and lipid metabolism in the liver”
The full ranking holds about 18,000 sequences; the median of “log2 normalized intensity” is about 0.39, and the highest 2% start at about 6.6. The list comes from a sample in which the highest values are over-represented; it also holds similar and randomly drawn sequences.

Target: T1, HNF4alpha2 (COS-7 nuclear extract) (Homo sapiens, UniProt P41235 1-474)
T1 sequence: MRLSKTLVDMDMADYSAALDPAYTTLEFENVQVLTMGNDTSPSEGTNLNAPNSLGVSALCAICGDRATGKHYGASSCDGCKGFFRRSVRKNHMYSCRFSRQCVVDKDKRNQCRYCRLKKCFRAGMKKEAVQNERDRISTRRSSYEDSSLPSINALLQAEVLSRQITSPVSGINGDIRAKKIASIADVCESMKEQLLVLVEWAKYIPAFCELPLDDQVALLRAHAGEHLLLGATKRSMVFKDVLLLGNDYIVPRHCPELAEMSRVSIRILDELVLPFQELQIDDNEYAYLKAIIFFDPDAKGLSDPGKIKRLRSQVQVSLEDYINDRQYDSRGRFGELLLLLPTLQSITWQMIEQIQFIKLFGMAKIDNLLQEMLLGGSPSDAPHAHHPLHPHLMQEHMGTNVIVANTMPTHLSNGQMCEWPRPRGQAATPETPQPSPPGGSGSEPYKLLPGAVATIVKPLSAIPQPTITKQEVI
Assay: protein-binding microarray; COS-7 nuclear extract on double-stranded Agilent 4x180k PBM; binding buffer, salt, pH and temperature not given in the material; high values mean tight binding
Settings: chain copies: 2; label: 3' end of strand 1 on the slide; dsDNA, one strand shown
Procedure, shortened: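 A human HNF4α isoform was expressed in COS-7 cells by transient CaPO4 transfection, and nuclear extracts were prepared. These were applied to a custom Agilent SurePrint G3 4x180k array carrying ~44,000 test sequences in quadruplicate as double-stranded ~60-nt oligonucleotides, and an Agilent G2565CA scanner imaged bound HNF4α at 2-µm resolution. The background-corrected, normalized gProcessedSignal from Agilent software was used as the binding signal.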

Row | Sequence | binding signal [log2 normalized intensity]
1 | CAGCAGGGCACCGCCTCCACACCCCAGCCTGCCTAGGGAGATTAGAGTATCGGTCGA | 3.03
2 | GGGCAGCCCGTGTGGGCGGGTGCAGCTTCCGCCTAGGGAGATTAGAGTATCGGTCGA | -0.675
3 | TGACCTGGTACTATGACCTTTCACCTTTTAGCCTAGGGAGATTAGAGTATCGGTCGA | 6.99
4 | CTATTTCTGACCTTTGCACCAGAGATAATAGCCTAGGGAGATTAGAGTATCGGTCGA | 5.8
5 | ATTTCTAGGTTTGATCTTTGCCCTACAATTGCCTAGGGAGATTAGAGTATCGGTCGA | 5.51
6 | TATTCAAACAGAGGACAGTTGTGTTTGTTGGCCTAGGGAGATTAGAGTATCGGTCGA | 1.96
7 | TTTTCAACATATACTTTGAACTTGTTTTTTGCCTAGGGAGATTAGAGTATCGGTCGA | 2.27
8 | TTCAGCCATTTTATGACCATGAGGTGACGGGCCTAGGGAGATTAGAGTATCGGTCGA | 1.6
9 | CTTTGCTCCCACCCTGCAATTCCCCTGGGCGCCTAGGGAGATTAGAGTATCGGTCGA | 3.29
10 | GGGGCCCCATCGACCTTTGCTCCCGACTCTGCCTAGGGAGATTAGAGTATCGGTCGA | 8.11
11 | TGAACTTTGAACACCTCTTCTTTCTTCTCTGCCTAGGGAGATTAGAGTATCGGTCGA | 3.92
12 | TATCTTCGTATAGAAACAAGACAGAATGATGCCTAGGGAGATTAGAGTATCGGTCGA | -0.775
13 | ATTCTCTTATCTACTTTAAGATTTGACCCTGCCTAGGGAGATTAGAGTATCGGTCGA | 5
14 | TGCTTATCAGTGTACCTGTCCCTACTCAATGCCTAGGGAGATTAGAGTATCGGTCGA | 0.371
15 | CTTCTTTGAAAGTTTGGTGGACTTTGGCCGGCCTAGGGAGATTAGAGTATCGGTCGA | 9.62
16 | CTGAAGAATTTGGACTTTGCACTAAAAGCCGCCTAGGGAGATTAGAGTATCGGTCGA | 6.95
17 | ATCACTGAAGCGACCCCTCGAGGCAACCTTGCCTAGGGAGATTAGAGTATCGGTCGA | 1.12
18 | TACCCCTGTGGTTGACCTTTAGTCTCTAGCGCCTAGGGAGATTAGAGTATCGGTCGA | 6.48
19 | GCCACCCCCGTTAATTTCTAACCAATGCAGGCCTAGGGAGATTAGAGTATCGGTCGA | 0.623
20 | TGCATCAGTGCTGACCTACCTGACCTGGCAGCCTAGGGAGATTAGAGTATCGGTCGA | 1.28
21 | CAGTGGGCCCAGAGCACAACCTTTGGCCGTGCCTAGGGAGATTAGAGTATCGGTCGA | 4.45
22 | TCTTCTTCTGGGGACTTCGGTCTTTTTTCTGCCTAGGGAGATTAGAGTATCGGTCGA | 2.18
23 | CAATCCCATGACCTTTGTACTAATGATTTGGCCTAGGGAGATTAGAGTATCGGTCGA | 5.84
24 | GGTGACCCCTCAGTTTTTCTCTTTTGACCTGCCTAGGGAGATTAGAGTATCGGTCGA | 4.09

Row | Sequence | binding signal [log2 normalized intensity]
25 | TTGGACTTTGGTCATCCTTTACTTTCCCAAGCCTAGGGAGATTAGAGTATCGGTCGA | 5.18
26 | GTGGTCATGTAGGTGTCTCAGGAATGTCCTGCCTAGGGAGATTAGAGTATCGGTCGA | 1.85
27 | CACTTACAAGTGTACAAAGGTCACTTCTGTGCCTAGGGAGATTAGAGTATCGGTCGA | 6.32
28 | CTCCAAACATCTTTGGTATGGACTGATATTGCCTAGGGAGATTAGAGTATCGGTCGA | 1.5
29 | CATTGATAATTCAGTTTCATTGCACTTTGCGCCTAGGGAGATTAGAGTATCGGTCGA | 4.01
30 | ATGACTCCAAAGTTCAAACTCTGAAAGCACGCCTAGGGAGATTAGAGTATCGGTCGA | 2.34
31 | ATTCCTATCGCCCTTCTGTCAAGTCCAAAGGCCTAGGGAGATTAGAGTATCGGTCGA | -0.648
32 | TCGAATGGTATGCTAGAGTACTTGGACTTTGCCTAGGGAGATTAGAGTATCGGTCGA | 6.9
33 | CCTCCATTAACTAACCTTTGAACCAGATGGGCCTAGGGAGATTAGAGTATCGGTCGA | 4.77
34 | TTTGCTCACTGTAACCTTTGCCCCCCAAGTGCCTAGGGAGATTAGAGTATCGGTCGA | 8.54
35 | AGGGTGTTGTGGAATGTGCTTGGACCTGCTGCCTAGGGAGATTAGAGTATCGGTCGA | 1.99
36 | TGTCTTCTGACCTTTGGCAATATCTCCCAGGCCTAGGGAGATTAGAGTATCGGTCGA | 3.48
37 | ACTTTGCCTTTTGGCTAAAGTCCAAATTCCGCCTAGGGAGATTAGAGTATCGGTCGA | 5.14
38 | GGAGGAGCTGTTTGACATCCAAAGTTTCCTGCCTAGGGAGATTAGAGTATCGGTCGA | 0.813
39 | CCTCTTGCGTGTTATCTATGGAACATGGACGCCTAGGGAGATTAGAGTATCGGTCGA | 2.24
40 | TTCCCTTGGAATGCCAGATGACCTTTGCCCGCCTAGGGAGATTAGAGTATCGGTCGA | 9.88
41 | GAGGTTCCTGGAACTCTGACCTTTGCCCCCGCCTAGGGAGATTAGAGTATCGGTCGA | 10.5
42 | TAGCTTTAGCCGGACTTTGTCCTTTGATTTGCCTAGGGAGATTAGAGTATCGGTCGA | 6.43
43 | CTCTGCAGAGGCTTCCTCTTTGGTGCAAAGGCCTAGGGAGATTAGAGTATCGGTCGA | -0.855
44 | GACATCTGGAAATGTTTGTAGGGACTTTGAGCCTAGGGAGATTAGAGTATCGGTCGA | 4.28
45 | CTTCGTCCTGAGCAGTCCCTTCCCCCCTCCGCCTAGGGAGATTAGAGTATCGGTCGA | 5.36
46 | ACCTTGTGCAGTATCCCAGGGACTTACTCAGCCTAGGGAGATTAGAGTATCGGTCGA | -0.811
47 | ATGGCCAGCCTTTGGACTTTGAACTGCAACGCCTAGGGAGATTAGAGTATCGGTCGA | 9.66
48 | GATGGGCCAGGCAGGACAGTTTTGTGTGTTGCCTAGGGAGATTAGAGTATCGGTCGA | 1.11
